Screening data from PubChem BioAssay.
3T3 cytotox: Cytotoxic Profiling in NIH 3T3 Cell Line of Diverse Libraries Using Quantitative High-Throughput Screening; Potency, µM (highest dose often 96.7 µM), inactives show top-dose activity change, negative = cytotoxicity, hits mostly inhibitors; NIH 3T3 viability, CellTiter-Glo ATP luminescence, 48-72 h; 4.3% of 94,000 active; note: nearly all actives have a fitted effect of over 55% in size
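NIH 3T3 cells at 400 cells/well received 23 nL of compound by pintool and were incubated 48 or 72 h at 37 °C. Viability was read as ATP-coupled CellTiter-Glo luminescence.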
hNpr1 antagonist: Natriuretic polypeptide receptor (hNpr1) antagonism - Primary qHTS | Atrial natriuretic peptide receptor 1 (Homo sapiens), P16066 | HEK293 hNpr1 GloSensor cGMP, ANP-stimulated luminescence | Potency, µM (titrated, usually from 46.3 µM), for inactives: top-dose activity change, negative = inhibition, actives largely listed as inhibitors | 1.6% of 76,000 active; calls by dose curve; note: nearly all actives have a fitted effect of over 60% in size
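Compound pre-incubated 30 min at room temperature on GloSensor-loaded HEK293 cells stably carrying hNpr1 and the pGS-40F cGMP biosensor. Stimulation uses hNppA at 0.1 nM final; luminescence is taken at baseline and 20 min post-agonist.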
HEK cytotox: Cytotoxic Profiling in HEK 293 Cell Line of Diverse Libraries Using Quantitative High-Throughput Screening; HEK 293 viability, ATP luminescence (CellTiter-Glo), 48-72 h; Potency, µM (highest dose often 115 µM), inactives show top-dose activity change, negative = cytotoxicity, most hits filed as inhibitors; 6.6% of 94,000 active; AID 1345083, 2018; note: nearly all actives have a fitted effect of over 60% in size
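Cells seeded first (HEK 293, 250 cells/well), then compound added by pintool. Incubation ran 48 or 72 hr at 37 degree Celsius. CellTiter-Glo was added and luminescence imaged after 10 min at room temperature.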
GPT2 inhibitor: Primary qHTS assay for inhibitors of Glutamate pyruvate transaminase 2 (GPT2). Recombinant GPT2, coupled pyruvate oxidase/HRP Amplex Red fluorescence. Potency, µM (highest dose often 57.7 µM), for the others: at the highest dose activity change, negative = inhibition, actives largely listed as inhibitors. 0.25% of 100,000 active. AID 1671188, 2021; note: nearly all actives have a fitted effect of over 60% in size
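Recombinant GPT2 (10ng/uL) with 250uM a-KG and 2mM L-alanine, 30 min at room temperature, in HEPES pH 7.5 buffer. Pyruvate detected by pyruvate oxidase/HRP/Amplex Red fluorescence after 30 min in the dark; AOA (50uM) as positive control.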
Luciferase inh: Firefly luciferase inhibition profiling of diverse chemical library using quantitative high-throughput screening; 2.5% of 76,000 active; purified P. pyralis luciferase, luminescence, biochemical; Potency, µM (titrated, usually from 115 µM), hits mostly inhibitors; note: nearly all actives have a fitted effect of over 65% in size
Target sequence (P08659 whole entry, looked up): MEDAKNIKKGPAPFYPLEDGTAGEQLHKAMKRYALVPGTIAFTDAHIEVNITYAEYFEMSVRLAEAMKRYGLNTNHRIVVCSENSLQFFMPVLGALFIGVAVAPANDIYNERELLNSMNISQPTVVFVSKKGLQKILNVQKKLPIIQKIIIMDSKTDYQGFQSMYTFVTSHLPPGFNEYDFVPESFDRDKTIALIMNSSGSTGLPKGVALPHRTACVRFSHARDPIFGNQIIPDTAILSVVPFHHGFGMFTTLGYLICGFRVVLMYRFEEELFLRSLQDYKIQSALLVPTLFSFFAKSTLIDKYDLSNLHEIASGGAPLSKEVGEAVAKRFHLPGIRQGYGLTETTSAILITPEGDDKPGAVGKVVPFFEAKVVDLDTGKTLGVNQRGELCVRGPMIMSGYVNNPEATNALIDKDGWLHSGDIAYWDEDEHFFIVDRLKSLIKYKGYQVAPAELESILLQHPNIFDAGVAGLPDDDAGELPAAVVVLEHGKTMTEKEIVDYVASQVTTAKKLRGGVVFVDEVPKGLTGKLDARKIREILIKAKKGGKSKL
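Luminescence read by CCD imaging after purified firefly luciferase (10nM final) was added to substrate buffer holding 10uM D-luciferin and 10uM ATP, pH 7.5, pre-dosed with compound.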
* hit, by the source's call; i = inactive; u = inconclusive; x = no result given; [ ] = remark or other dose. Rows were chosen to be rich in hits. Some 10% of all compounds tested hit in one or more screens of this group. Unless noted, calls come from the whole dose curve; as a rule, active = well fitted curve in the direction sought with a large enough effect; inconclusive = small, poorly fitted or top-dose-only effect, or another doubt; inactive = no such curve, though single readings can be large; an effect the other way counts as inactive or inconclusive. % is set by controls: 0 for no effect and ±100 for the full control effect; potency is the fitted concentration of half-maximal effect.

SMILES	3T3 cytotox	hNpr1 antagonist	HEK cytotox	GPT2 inhibitor	Luciferase inh
O=C(Cc1cccc(Cl)c1)NC1CCCN(c2ccc3nnc(-c4ccccc4)n3n2)C1 (stereo not drawn)	35µM*	x	35µM*	x	x
O=C(c1ccco1)N1CC(Oc2ccc(-c3nc(-c4ccccc4)no3)cc2)C1	28µM*	u	20µM*	-17%	u
CCOc1cccc(CN2CCCC(COc3ccccc3C(=O)NC(C)C)C2)c1 (stereo not drawn)	u	1%	45µM*	-16%	i
Cc1ccc(Nc2ccnc(N3CCN(C(=O)C4CC4)CC3)n2)cc1	32µM*	x	71µM*	-9%[88.5 µM]	x
Cn1c(CN2CC[C@H](c3nc4ccccc4[nH]3)C2)nc2ccccc21	u	-15%[70.6 µM]	45µM*	u	i
CCCCc1cc(C[C@@H]2C[C@H](NC(=O)C3CC3)C2(C)C)no1	-27%[138 µM]	-7%[70.6 µM]	u	i	u
CN(C)CC(=O)N1CC(F)(F)C[C@H]1c1nc(C2CC2)no1	i	2%	i	-7%	i
Cc1cc(C)cc(-c2ccc(CN3CCCC3C(=O)N3CCN(Cc4ccccc4)CC3)cc2)c1 (stereo not drawn)	13µM*	x	20µM*	4%	x
O=C(C1CCCN1C(=O)c1ccc(C(F)(F)F)cc1)N1CCC(c2ccccc2)CC1 (stereo not drawn)	u	x	u	2%	x
CC1=NS(=O)(=O)N(Cc2ccccc2)C=C1C(=O)OCc1nc(-c2ccccc2F)no1	u	-19%	-29%	-4%	i
Cc1ccc(C(=O)N2CCN(c3cc(-c4cccs4)[nH]n3)CC2)cc1	13µM*	-1%	u	0%	i
CCS[C@H]1CCN2C(=O)c3cc(-c4ccccc4)ccc3NC(=O)[C@H]12	-29%[174 µM]	-15%[70.6 µM]	u	0%[88.5 µM]	i
Cc1ccc(-c2cnc([C@@H]3COCCN3Cc3ccncc3)[nH]2)cc1	2%[174 µM]	4%[70.6 µM]	-6%[172 µM]	2%[88.5 µM]	i
COCCNC(=O)[C@@H]1Cc2cn(Cc3ccccn3)c3cccc(c23)[C@H](CC(C)C)N1	u	0%[70.6 µM]	28µM*	u	i
CC1=C[C@@H](CN2CCOCC2)[C@H](C(C)C)C[C@H]1Cc1nnc(-c2ccccc2)o1	u	-8%[70.6 µM]	89µM*	-3%[88.5 µM]	i
N#CC1CCN(C(=O)C2CCN(Cc3ccccc3-c3ccccc3F)CC2)CC1	u	x	u	i	x
COCCN1C(=O)[C@@H]2C[C@@H](CN2Cc2ccccc2)Oc2ccccc21	-23%[138 µM]	-1%[70.6 µM]	u	-14%[88.5 µM]	i
COc1ccc2[nH]c3c(c2c1)CCNC31CCN(C(=O)c2cccs2)CC1	u	-21%	8.9µM*	2%	i
CC(c1ccc(-c2cc(N3CCN(C)CC3)nc(N)n2)cc1)N1CCOCC1 (stereo not drawn)	-19%	1%	u	0%	i
CC1(c2ccccc2)N(Cc2ccccc2)C(=O)OC12CCN(C(=O)c1cccc(O)c1)CC2 (stereo not drawn)	u	-5%	79µM*	3%	i
O=C(c1c[nH]c2ccccc12)N1CCN(c2cc(-c3cccs3)[nH]n2)CC1	u	-22%	45µM*	-4%	i
O=C1NC2(CCN(C(=O)c3ccccn3)CC2)Oc2ccccc21	1%[138 µM]	0%[70.6 µM]	-5%[172 µM]	i	i
Cc1cc(C)cc(-c2ccc(CN3CCCC(NC(=O)Cc4ccccn4)C3)cc2)c1 (stereo not drawn)	35µM*	x	u	-10%	x
O=C1COCC2(CN1Cc1ccccc1)CN(C(=O)c1ccc(F)c(Cl)c1)C2	89µM*	2%[70.6 µM]	-5%[172 µM]	-3%[88.5 µM]	i
CC(C)n1cnnc1-c1nn(C)c2c1CN(C(=O)c1nn(C)c3ccccc13)CC2	-7%	6%	0%	i	i
